A number with no mark means an inactive call. Calls of active or inactive are those of the source.
experiment: budding yeast growth changes without added modifier – OD600, strain BY4716, 24 h, basal condition, primary screen (AID 1173); conditions: S. cerevisiae BY4716 growth, OD600, 24 h; higher = more signal, called active from +8 up or from −8 down

SMILES	z-score
[N-]=[N+]=Nc1ccccc1[C@@H]1OC(c2ccc(OCCCO)cc2)=N[C@]1(CCS(=O)(=O)c1ccccc1)C(=O)NCC(O)CO (some centres not stated)	0.143
CCCNC(=O)[C@@]1(Sc2ccc(C)cc2)CC(=O)N(Cc2ccccc2Cl)[C@@H]1c1ccc(CO)cc1I	-4.16
COC(=O)[C@@]1(Cc2ccc(OC)cc2)[C@H]2c3cc(C(=O)N4CCCC4)n(CCn4cc([N+](=O)[O-])nc4C)c3C[C@H]2CN1C(=O)c1ccccc1	0.477
COCC(=C=CC[C@H](O)c1ccccc1OCCO)C[C@H](O)COCc1ccccc1	-2.91
C=CC1c2cc(O)c(OC)cc2CCN1C (configuration not stated)	-0.457
COc1ccc([Si](C)(C)[C@H]2[C@H](CC(=O)N3CCC[C@H]3CO)O[C@@]3(C(=O)N(Cc4ccc(N5CCCCC5=O)cc4)c4ccccc43)[C@@H]2C)cc1	-0.0356
Cc1ccc(F)cc1S(=O)(=O)N[C@H]1CCN(Cc2ccc(OC(C)C)cc2)C1	-9.28 (active)
COC(=O)C(CC#Cc1ccc2c(c1)[C@]1(C(=O)N2)[C@H](c2ccccc2OCCO)N2[C@H](c3ccccc3)[C@H](c3ccccc3)OC(=O)[C@H]2[C@@H]1C(=O)N1CCc2cc(OC)c(OC)cc2C1)C(=O)OC	1.07

experiment: viability profiling in MM1S myeloma cells – cell-based, resazurin fluorescence, basal, 24 h, PK04 Diversity Set, profiling panel (AID 1174); conditions: higher = more signal, called active from +8 up or from −8 down;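 note: MM1S multiple myeloma cell line; test concentration not given here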

SMILES	z-score
C=C(COC)/C(=C/C[C@H](OC(C)=O)c1ccccc1OCCO)c1cc(C(=O)OC)ccc1OC	0.181
C=C(CCCC)/C(=C/C[C@H](OC(=O)c1ccncc1)c1cccc(OCCO)c1)c1cnc2ccccc2c1	-0.737
C=C(COC)C(=O)CC[C@@H](OC(C)=O)c1ccccc1OCCO	-0.851
COc1ccc(C(O)C2C=CC3C(=O)N(c4ccccc4)C(=O)C3N2Nc2ccc(C#N)cc2)cc1OCc1ccccc1 (configuration not stated)	-0.829
CCOC(=O)C1=CC[C@@H](c2ccc(OC)cc2)N(S(=O)(=O)c2ccc(C)cc2)[C@H]1c1ccc(C)cc1	-0.616
C=C(CCCC)/C(=C/C[C@H](OC(C)=O)c1cccc(OCCO)c1)c1cnc2ccccc2c1	-0.117
CC(=O)OCC1C2CC[C@H]3C(OCc4ccc(F)cc4C(F)(F)F)OC[C@]4(C)[C@H]3C2=C(CN4C(=O)OC(C)(C)C)[C@H](C)C1COC(C)=O (some centres not stated)	-1.34
CC(C)(C)OC(=O)CC[C@]1(C(=O)NCC(O)CO)N=C(c2ccc(OCCCO)cc2)O[C@H]1c1ccccc1N=[N+]=[N-] (some centres not stated)	-1.58
COC(=O)[C@@]1(Cc2ccc(F)cc2)[C@H]2c3cc(C(=O)N(C)C)n(CCc4ccc(O)c(O)c4)c3C[C@H]2CN1C(=O)c1ccccc1	-1.01
CC[C@@H]1C=C(C(=O)O)[C@H](c2ccc(OC)cc2)N1S(=O)(=O)c1ccc(C)cc1	-0.675
COC(=O)[C@@]1(Cc2ccccc2)N=C(c2ccc(OCCCO)cc2)O[C@H]1c1ccccc1CN=[N+]=[N-]	-7.62
COc1ccc(C(=O)Nc2cccc(CN3C(=O)[C@@]4(O[C@@H](CC(=O)N5CCC[C@H]5CO)[C@H]([Si](C)(C)c5ccc(OC)cc5)[C@H]4C)c4ccccc43)c2)cc1	-1.17
CC(=O)c1ccc(C(O)C2C=CC3C(=O)N(c4ccccc4)C(=O)C3N2Nc2ccc(C(C)C)cc2)cc1 (configuration not stated)	-1.44
COc1ccccc1CN1C(=O)c2ccccc2[C@](Cc2ccccc2I)(C(=O)NCC(C)C)[C@@H]1c1ccc(CO)cc1	0.916
C=CCNC(=O)[C@H]1[C@@H]2C(=O)O[C@@H](c3ccccc3)[C@@H](c3ccccc3)N2[C@@H](c2ccc(OCCO)cc2)[C@]12C(=O)Nc1ccc(C#CC3(O)CCCCCC3)cc12	-0.823
[N-]=[N+]=Nc1ccccc1C[C@@]1(C(=O)NCC(O)CO)N=C(c2ccc(OCCCO)cc2)O[C@@H]1c1ccccc1 (some centres not stated)	0.33
CCOC(=O)c1cn(C[C@H](Cc2ccccc2)NC(=O)N[C@H](CO)CCc2oc(C(C)=O)c(C(=O)OC)c2C(=O)OC)nn1	0.225
Cc1ccc(S[C@]2(C(=O)NCCCN(C)C)CC(=O)N(Cc3ccccc3C(F)(F)F)[C@@H]2c2ccc(CO)cc2I)cc1	-3.16
COCCOC(=O)N1C(=O)[C@@]2(c3cc(C#CCNC(N)=O)ccc31)[C@H](C(=O)Nc1nc3ccccc3s1)[C@H]1C(=O)O[C@H](c3ccccc3)[C@H](c3ccccc3)N1[C@@H]2c1ccccc1OCCO	-0.482
